PubChem BioAssay
Values joined by “and” are separate entries in the source; they are usually repeats but may differ in a detail not shown here. Equal entries are not always repeated.

Tests used:
[1] = test system: Botulinum neurotoxin type F light chain protease (Clostridium botulinum); experiment: Clostridium botulinum type F light chain protease inhibitors, microsphere substrate cleavage, validation (AID 588459); conditions: multiplex microsphere protease substrate cleavage assay, flow cytometry; at 10 µM; hits give high values
[2] = target: Botulinum neurotoxin type A (Clostridium botulinum) (UniProt P0DPI0); experiment: BoNT/A light chain protease inhibitors, biochemical, multiplex microsphere flow cytometry, validation set (AID 588460); conditions: at 10 µM, hits give high values
Botulinum neurotoxin type A (Clostridium botulinum), sequence (P0DPI0 whole entry, looked up): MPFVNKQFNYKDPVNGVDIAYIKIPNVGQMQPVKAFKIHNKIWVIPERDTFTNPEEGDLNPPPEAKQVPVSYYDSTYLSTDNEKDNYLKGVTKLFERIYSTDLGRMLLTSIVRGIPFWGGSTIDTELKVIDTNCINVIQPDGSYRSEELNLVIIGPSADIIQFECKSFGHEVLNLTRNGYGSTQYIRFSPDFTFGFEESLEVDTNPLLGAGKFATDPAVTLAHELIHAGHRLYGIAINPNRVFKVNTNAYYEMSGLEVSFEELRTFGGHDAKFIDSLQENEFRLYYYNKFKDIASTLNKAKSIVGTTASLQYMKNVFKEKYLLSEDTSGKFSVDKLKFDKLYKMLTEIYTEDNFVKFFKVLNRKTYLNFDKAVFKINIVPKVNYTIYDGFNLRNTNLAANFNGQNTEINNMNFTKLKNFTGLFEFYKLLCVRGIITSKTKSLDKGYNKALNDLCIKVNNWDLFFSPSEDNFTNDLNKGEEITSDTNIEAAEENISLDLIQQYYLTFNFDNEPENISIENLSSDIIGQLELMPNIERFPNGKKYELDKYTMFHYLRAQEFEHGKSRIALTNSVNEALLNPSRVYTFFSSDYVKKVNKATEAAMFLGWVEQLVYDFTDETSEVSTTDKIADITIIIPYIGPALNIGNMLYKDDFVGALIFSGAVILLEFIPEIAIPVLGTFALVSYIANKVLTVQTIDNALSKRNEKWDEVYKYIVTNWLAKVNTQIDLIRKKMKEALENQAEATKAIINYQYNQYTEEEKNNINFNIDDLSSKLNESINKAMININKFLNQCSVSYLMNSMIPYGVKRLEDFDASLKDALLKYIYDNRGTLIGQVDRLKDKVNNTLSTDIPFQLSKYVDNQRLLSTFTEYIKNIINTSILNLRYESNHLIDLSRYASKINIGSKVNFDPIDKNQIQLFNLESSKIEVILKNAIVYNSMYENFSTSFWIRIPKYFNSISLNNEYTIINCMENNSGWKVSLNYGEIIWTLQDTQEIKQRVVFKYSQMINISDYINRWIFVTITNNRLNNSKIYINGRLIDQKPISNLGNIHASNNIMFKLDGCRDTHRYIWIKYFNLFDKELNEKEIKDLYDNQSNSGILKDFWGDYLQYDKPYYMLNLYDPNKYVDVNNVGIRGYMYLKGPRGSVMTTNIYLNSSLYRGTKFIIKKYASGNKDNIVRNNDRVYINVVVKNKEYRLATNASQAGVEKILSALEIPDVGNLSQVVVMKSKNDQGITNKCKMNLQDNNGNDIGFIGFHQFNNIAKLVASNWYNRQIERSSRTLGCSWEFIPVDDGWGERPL

[3] = target: Lethal factor (Bacillus anthracis) (UniProt P15917); experiment: Bacillus anthracis lethal factor inhibition, microsphere flow cytometry protease assay, validation at 10 µM (AID 588461); conditions: multiplex microsphere protease cleavage assay, hits give high values
Lethal factor (Bacillus anthracis), sequence (P15917 whole entry, looked up): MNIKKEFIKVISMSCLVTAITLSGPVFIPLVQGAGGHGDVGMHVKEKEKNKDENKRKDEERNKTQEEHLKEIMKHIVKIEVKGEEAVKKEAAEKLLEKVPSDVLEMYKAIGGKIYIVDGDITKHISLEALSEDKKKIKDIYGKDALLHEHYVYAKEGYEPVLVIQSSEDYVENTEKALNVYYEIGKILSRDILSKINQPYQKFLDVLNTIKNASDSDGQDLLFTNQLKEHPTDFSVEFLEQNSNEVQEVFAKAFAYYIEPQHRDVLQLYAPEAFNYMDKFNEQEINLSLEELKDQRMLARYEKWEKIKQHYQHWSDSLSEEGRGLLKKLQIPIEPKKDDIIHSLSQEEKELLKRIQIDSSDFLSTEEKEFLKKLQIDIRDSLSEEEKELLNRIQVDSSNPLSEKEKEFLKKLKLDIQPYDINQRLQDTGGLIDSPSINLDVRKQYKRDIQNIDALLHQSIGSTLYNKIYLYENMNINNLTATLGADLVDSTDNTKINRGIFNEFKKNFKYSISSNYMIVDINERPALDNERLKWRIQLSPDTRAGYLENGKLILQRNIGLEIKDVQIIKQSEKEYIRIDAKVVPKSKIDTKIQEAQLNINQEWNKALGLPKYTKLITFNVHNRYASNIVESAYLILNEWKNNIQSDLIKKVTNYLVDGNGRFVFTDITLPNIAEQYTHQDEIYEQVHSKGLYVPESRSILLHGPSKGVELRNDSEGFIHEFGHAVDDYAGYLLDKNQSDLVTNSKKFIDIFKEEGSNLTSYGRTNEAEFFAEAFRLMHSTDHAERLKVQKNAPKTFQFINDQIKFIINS

Measured: inhibition

NC12CC3CC(C1)CC(O)(C3)C2
inactive: [1] 4.4% | [2] -0.4% | [3] -0.7%

O=C(Nc1nc2ccccc2s1)c1ccc(F)cc1
inactive: [1] -5.1% | [2] -1.5% | [3] -5.8%

Fc1cc(F)cc(NC(=S)NCCCN2CCOCC2)c1
inactive: [1] 0.9% | [2] -0.7% | [3] -2.9%

CCCC1O[C@@H]2C[C@H]3[C@@H]4CCC5=CC(=O)C=C[C@]5(C)[C@H]4[C@@H](O)C[C@]3(C)[C@]2(C(=O)CO)O1 (stereo partly specified)
inactive: [1] 6.3% | [2] 3.4% | [3] 3.4%

O=C(O)/C=C/c1ccc(O)c(O)c1
inactive: [1] -0.3% | [2] -0.4% | [3] -1.7%

CCOC(=O)c1cc2c(nc1N)CC(C)(CC)OC2 (stereo unspecified)
inactive: [1] 3.5% | [2] 1% | [3] -2.4%

C1CCC(C(CC2CCCCN2)C2CCCCC2)CC1 (stereo unspecified)
inactive: [1] -7.7% | [2] 0.4% | [3] -14.1%

CCOc1cc(C=O)ccc1OCCSc1ccc(C)cc1
inactive: [1] 1.3% | [2] 0.4% | [3] -3.6%

N#C/C(=C\c1ccc(O)c(O)c1)C(=O)NCCCc1ccccc1
inactive: [1] 1.8% | [2] 1.2% | [3] -2.8%

CCn1c(/C=C/c2ccccc2)nc2ccccc2c1=O
inactive: [1] 2.4% | [2] -1.7% | [3] 7.2%

O=C(/C=C/c1ccco1)N1CCN(c2ccccc2)CC1
inactive: [1] -0.6% | [2] -1.8% | [3] -0.6%

COC(=O)c1cc(Br)c(=O)n(CCc2ccc(O)cc2)c1
inactive: [1] 2.6% | [2] 1.3% | [3] -5.3%

Cc1oc2c(C)c3oc(=O)c4c(c3cc2c1C)CCCC4
inactive: [1] 0.8% | [2] -0.2% | [3] 1.3%

CCc1cc(-c2[nH]ncc2-c2ccc3c(c2)OCO3)c(O)cc1O
inactive: [1] -0.4% | [2] -0.4% | [3] 2.3%

Cc1ccc(OCCSc2ncccn2)c(C)c1
inactive: [1] 3.4% | [2] 0.6% | [3] 1.7%

Cc1oc2c(CN3CCCC3)c(O)ccc2c(=O)c1-c1ccc(Cl)cc1
inactive: [1] -1.2% | [2] -0.3% | [3] -0.5%

CN(Cc1c(C(=O)N(C)Cc2ccccc2)nc2ccccn12)CC1Cc2ccccc2O1 (stereo unspecified)
inactive: [1] 4.4% | [2] 0.4% | [3] -5.9%

CC(C)C12CN3CC(C(C)C)(CN(C1)C31C(=O)Nc3ccccc31)C2=O (stereo unspecified)
inactive: [1] 0.1% | [2] 0.7% | [3] 9%

O=C1c2ccccc2C2(c3ccccc3)NCCN12 (stereo unspecified)
inactive: [1] -1.6% | [2] -1.3% | [3] 8.5%

CCCc1c(OCCCCc2nn[nH]n2)ccc(C(C)=O)c1O
inactive: [1] -1.3% | [2] -4% | [3] -10.3%

CC(C)N1C(=O)/C(=C\c2nc3ccccc3c(=O)[nH]2)c2ccccc21
inactive: [1] -0.2% | [2] -0.6% | [3] -0.1%

O=C(/C=C/c1ccco1)NCc1ccc2c(c1)OCO2
inactive: [1] -2.9% | [2] -0.4% | [3] 6.8%

CCN(CC)C(=O)c1ccc(O)c(OC)c1
inactive: [1] -2.8% | [2] -0.4% | [3] -6.3%

CC(=O)N1N=C(c2cccs2)CC1c1ccc(C)o1 (stereo unspecified)
inactive: [1] -1.2% | [2] -0.8% | [3] 1.7%

O=C(Nc1c(C(=O)O)[nH]c2ccccc12)NC1CCCCC1
inactive: [1] 1.6% | [2] 0.4% | [3] -2.2%

O=C1c2cccc3cccc(c23)C(=O)N1c1ccccn1
inactive: [1] -2.7% | [2] 0.1% | [3] 1.1%

CC(C)(C)N(Cc1ccccc1)C(=O)c1ccc(Br)o1
inactive: [1] -1.1% | [2] 0.8% | [3] 11.8%

O=c1c2ccccc2nc2n1-c1ccccc1CCC2
inactive: [1] 3.5% | [2] 0.6% | [3] 12.2%

COc1ccc(C(Cl)=C(c2ccc(OC)cc2)c2ccc(OC)cc2)cc1
inactive: [1] 1.5% | [2] -0.6% | [3] -1.1%

CCN(CC)c1ccc(C2=NNC(=O)CC2C)cc1[N+](=O)[O-] (stereo unspecified)
inactive: [1] -2.1% | [2] -0.3% | [3] -6.2%

COc1c2ccoc2nc2c(OC)cccc12
inactive: [1] -3.7% | [2] 0.1% | [3] 3%

C[C@@H]1C[C@H]2[C@@H]3C[C@H](F)C4=CC(=O)C=C[C@]4(C)[C@@]3(F)[C@@H](O)C[C@]2(C)[C@@]1(O)C(=O)COC(=O)C(C)(C)C
inactive: [1] -2.6% | [2] -2.1% | [3] 3.4%

O=C(CCC(=O)NCCO)NCCO
inactive: [1] 1.2% | [2] 0.4% | [3] 6.9%

C=C(C)c1nc2cc(OC)c(OC)cc2c(=O)o1
inactive: [1] -7.9% | [2] -1.3% | [3] 0.1%

CCC(=O)c1ccc(OCc2ccc(C(=O)OC)cc2)cc1
inactive: [1] -1.6% | [2] 0.7% | [3] -3.4%

COc1ccc(CC(=O)Nc2cccc(C(=O)Nc3ccccc3C(=O)O)c2)cc1OC
inactive: [1] -5.3% | [2] -3.3% | [3] 1.8%

CCOC(=O)C1=C(N)Oc2c(oc(CO)cc2=O)C1c1ccc(F)c(F)c1 (stereo unspecified)
inactive: [1] 2.1% | [2] 0.3% | [3] -2.3%

CCc1cc(=O)oc2cc(OCc3nn[nH]n3)ccc12
inactive: [1] -0.5% | [2] -1.3% | [3] 1.9%

Cc1ccc2occ(C(=O)c3ccco3)c(=O)c2c1
inactive: [1] 1.1% | [2] -0.5% | [3] 2.6%

Cn1nc(-c2ccc(Cl)cc2)nc2c(=O)n(C)c(=O)nc1-2
inactive: [1] -0.5% | [2] 2% | [3] 3.7%

CCOC(=O)C1C2C=CC3(CN(c4ccc(Cl)c(F)c4)C(=O)C13)O2 (stereo unspecified)
inactive: [1] 2.9% | [2] -2.3% | [3] 6.8%

O=C1CC(c2ccc(F)cc2)Cc2nc(NCC3CCCO3)ncc21 (stereo unspecified)
inactive: [1] -1% | [2] 0.1% | [3] -6.1%

CC[C@]1(O)C[C@@H]2CN(CCc3c([nH]c4ccccc34)[C@@](C(=O)OC)(c3cc4c(cc3OC)N(C)[C@H]3[C@@](O)(C(=O)OC)[C@H](OC(C)=O)[C@]5(CC)C=CCN6CC[C@]43[C@@H]65)C2)C1
inactive: [1] 16.1% | [2] 3.4% | [3] -0.3%

CC(C)(C)C(=O)N1CCCC1C(=O)O (stereo unspecified)
inactive: [1] -1% | [2] -1.2% | [3] -0.9%

COC(=O)C1=C(C)NC(C)=C(C(=O)OCCN(C)Cc2ccccc2)C1c1cccc([N+](=O)[O-])c1 (stereo unspecified)
inactive: [1] -2.1% | [2] -0.8% | [3] -3.7%

CC1=NN(c2ccccc2)C(=O)C1
inactive: [1] 1.1% | [2] -3% | [3] 1.8%

O=C1CN(O)C=C2N=c3ccccc3=C2N1c1ccc([N+](=O)[O-])cc1
inactive: [1] -2.6% | [2] -2.1% | [3] -4.4%

CCOCCn1c(C(C)O)nc2ccccc21 (stereo unspecified)
inactive: [1] 4% | [2] 0.3% | [3] 3.1%

COc1cc2nc(N3CCN(C(=O)C4CCCO4)CC3)nc(N)c2cc1OC (stereo unspecified)
inactive: [1] 3.3% and 1.5% | [2] 0% | [3] -5.7% and -7.8%

Cc1ccsc1/C=C/C1=NCCCN1C
inactive: [1] -0.9% | [2] 1.6% | [3] -3.7%

CC(=O)Nc1ccc2[nH]c(C)c(CC=C(Cl)Cl)c(=O)c2c1
inactive: [1] -0.7% | [2] -1.7% | [3] -4.2%

C[C@]12CCC(=O)C=C1CC[C@@H]1[C@@H]2[C@@H](O)C[C@@]2(C)[C@H]1CC[C@]2(O)C(=O)COC(=O)CCC(=O)O
inactive: [1] 1.7% | [2] -2.4% | [3] -8%

CCc1ccc(/C=C2\SC(=S)N(CCC(=O)N3CCN(C)CC3)C2=O)cc1
inactive: [1] 4.9% | [2] 2.1% | [3] 4.9%

CCCCCC#CCC#CCC#CCC#CCCCC(=O)O
inactive: [1] 5.7% | [2] -0.6% | [3] -1.6%

OC(CCCN1CCC(O)(c2ccc(Cl)cc2)CC1)c1ccc(F)cc1 (stereo unspecified)
inactive: [1] -1.7% | [2] 1.7% | [3] -4.8%

CC1(C)CC(=O)C(C2(O)C(=O)Nc3ccccc32)CO1 (stereo unspecified)
inactive: [1] -0.1% | [2] -1.6% | [3] -6%

CC(C)NC(=O)C1(c2ccccc2)CCOCC1
inactive: [1] -2.6% | [2] -0.5% | [3] -2.6%

COC(=O)C1=C(C)N(Cc2ccco2)C(=O)/C1=C\c1ccc([N+](=O)[O-])cc1
inactive: [1] 1% | [2] -0.6% | [3] -3.7%

CC1(C)O[C@@H]2C[C@H]3[C@@H]4C[C@H](F)C5=CC(=O)C=C[C@]5(C)[C@@]4(F)[C@@H](O)C[C@]3(C)[C@]2(C(=O)CO)O1
inactive: [1] -0.5% | [2] 0.1% | [3] -6.8%

COc1ccc(CCn2c(C)nc3c(c(=O)c4ccccc4n3C)c2=O)cc1
inactive: [1] 3.4% | [2] 0.2% | [3] 5.5%

CCN(CC)CCOC(=O)C(c1ccccc1)c1ccccc1
inactive: [1] 1.8% | [2] -1.6% | [3] -3.7%

C[C@]12CC[C@@H]3c4ccc(O)cc4C(=O)C[C@H]3[C@@H]1CC[C@@H]2O
inactive: [1] 1.2% | [2] -1.3% | [3] -6.8%
